Values joined by “and” are separate entries in the source; they are usually repeats but may differ in a detail not shown here. Equal values may be shown once. Hit rate of the full screen: of about 6,400 compounds, about 610 (9.5%) were called active. Cut-off read from the data, not from the text of the source: active = activity change below about -70%; inconclusive = no clear call, values can overlap the other calls; inactive = above that. The entries come from a sample that favours actives as a whole. More than one record can exist for a structure, and the calls need not agree.
assay: Toxoplasma gondii ME49Luc growth in HeLa cells, luciferase, no IFN-y, primary screen (AID 1259421); settings: T. gondii ME49Luc in HeLa, 72 h, stronger effect = lower value, concentration not given here

| SMILES | activity change, negative = inhibition |
| --- | --- |
| N#Cc1cc(I)c(O)c([N+](=O)[O-])c1 | 10.2% (inactive) |
| CCC[C@@]1(CCc2ccccc2)CC(=O)C([C@H](CC)c2cccc(NS(=O)(=O)c3ccc(C(F)(F)F)cn3)c2)C(=O)O1 (stereo partly drawn) | 10.4% (inactive) |
| CCCC(=O)O[C@@]1(C(=O)COC(C)=O)CC[C@H]2[C@@H]3C[C@H](F)C4=CC(=O)C=C[C@]4(C)[C@]3(F)[C@H](O)C[C@@]21C | 6.24% (inactive) |
| O=C1NC(=O)C2(CCOc3ccc(F)cc32)N1 (stereo not drawn) | 17.5% (inactive) |
| CC(C)c1ccc(C(=O)NCCOc2ccc(C(=O)O)cc2)cc1 | 52.4% (inactive) |
| Nc1ncnc2c1ncn2[C@@H]1O[C@H](CO)[C@@H](O)[C@H]1O | 6.4% (inactive) |
| CCOc1ccc(Cc2cc([C@@]34OC[C@@](CO)(O3)[C@@H](O)[C@H](O)[C@H]4O)ccc2Cl)cc1 | 12.2% (inactive) |
| CCC[C@H](Nc1nc(-c2ccc(NC(=O)NCC)c(OC)c2)ncc1C)c1cccnc1 | -75.6% (active) |
| CC(C)(C)c1cc(C(C)(C)C)c(NC(=O)c2c[nH]c3ccccc3c2=O)cc1O | -81.7% (active) |
| CCc1cc2c(cc1N1CCC(N3CCOCC3)CC1)C(C)(C)c1[nH]c3cc(C#N)ccc3c1C2=O | 16.2% (inactive) |
| NCCCCCCNS(=O)(=O)c1cccc2ccccc12 | 3.17% (inactive) |
| CN1CCc2ccccc2Cc2[nH]c3ccccc3c2CC1 | 12.1% (inactive) |
| C#C[C@]1(O)CC[C@H]2[C@@H]3CCC4=CC(=O)CC[C@@H]4[C@H]3CC[C@@]21CC | -67.7% (inactive) |
| O=c1c2ccccc2oc2ccccc12 | 16.7% (inactive) |
| Cc1ccccc1-c1cc(N2CCN(C)CC2)ncc1N(C)C(=O)C(C)(C)c1cc(C(F)(F)F)cc(C(F)(F)F)c1 | -80.1% (active) |
| O=C(O)CC/C=C\CC[C@@H]1[C@@H](N2CCCCC2)[C@@H](O)C[C@@H]1OCc1ccc(-c2ccccc2)cc1 | -4.54% (inactive) |
| CC(C)ON([C@@H](C(=O)NO)C(C)C)S(=O)(=O)c1ccc(-c2ccccc2)cc1 | -87.2% (active) |
| CC[C@H](C)[C@@H]([C@@H](CC(=O)N1CCC[C@H]1[C@H](OC)[C@@H](C)C(=O)N[C@@H](Cc1ccccc1)c1nccs1)OC)N(C)C(=O)[C@@H](NC(=O)[C@H](C(C)C)N(C)C)C(C)C | -85.6% (active) |
| COc1cc2c(cc1OC)C(=O)CC2 | 4.96% (inactive) |
| O=S(=O)(O)C(F)(F)F.O=S(=O)(O)C(F)(F)F.O=S(=O)(O)C(F)(F)F.[Bi] | 11% (inactive) |
| Cc1ccc(S(=O)(=O)Nc2nc3ccccc3nc2Nc2ccc3nsnc3c2)cc1 | 1.14% (inactive) |
| O=C1C(=O)C(C2CCC(c3ccc(Cl)cc3)CC2)C(=O)c2ccccc21 (stereo not drawn) | -68.3% (inactive) and -68.8% (inactive) |
| O=C(O)CCCCN(CCc1ccccc1OCc1ccc(CCc2ccccc2)cc1)Cc1ccc(C(=O)O)cc1 | 10.8% (inactive) |
| CC(C)(C)C(=O)OCOC(=O)[C@@H]1N2C(=O)[C@@H](N=CN3CCCCCC3)[C@H]2SC1(C)C | 2.97% (inactive) |
| O=C(O)CCCN1C(=O)c2cccc3cccc(c23)C1=O | -5.26% (inactive) |
| COc1cc(NS(C)(=O)=O)ccc1Nc1c2ccccc2nc2ccccc12 | -35.3% (inactive) and -53.5% (inactive) |
| Cc1cc(C2CCCCC2)n(O)c(=O)c1 | -76.5% (active) and -74.6% (active) and -92.8% (active) |

| SMILES | activity change, negative = inhibition |
| --- | --- |
| Ic1cc(-c2ccccc2)ncn1 | 1.75% (inactive) |
| CCc1ccc(C(=O)C(C)CN2CCCCC2)cc1 (stereo not drawn) | 8.8% (inactive) and 14.4% (inactive) |
| CC(=O)[C@H]1CCC2C3CCC4=CC(=O)CC[C@]4(C)C3[C@H](OC(=O)CCC(=O)O)C[C@@]21C (stereo partly drawn) | -2.62% (inactive) |
| CO[C@H]1CC(O[C@@H]2/C(C)=C/C[C@@H]3C[C@@H](C[C@]4(C=C[C@H](C)[C@@H](C5CCCCC5)O4)O3)OC(=O)[C@@H]3C=C(C)[C@@H](O)[C@H]4OC/C(=C\C=C\[C@@H]2C)[C@]43O)O[C@@H](C)C1O[C@H]1C[C@H](OC)[C@@H](O)[C@H](C)O1 (stereo partly drawn) | -62.7% (inactive) |
| COC1C(O)C(CO)OC1n1cnc2c(NC3CCCCC3)ncnc21 (stereo not drawn) | 10.5% (inactive) |
| COc1cc(SC)ccc1-c1nc2ccncc2[nH]1 | -3.26% (inactive) |
| CCCCCCCCCCCC1C(=O)C(=O)CC(=O)C1=O | -89.4% (active) and -2.92% (inactive) |
| Cc1cc(I)ccc1Nc1c(C(=O)NOCC2CC2)cc(F)c(F)c1F | -58.9% (inactive) and -87.6% (active) |
| N[C@](CC1c2ccccc2Oc2ccccc21)(C(=O)O)[C@H]1C[C@@H]1C(=O)O | 6.02% (inactive) |
| C[C@H]1[C@H](C)CC[C@]2(C(=O)O)CC[C@]3(C)C(=CCC4[C@@]5(C)C[C@@H](O)[C@H](O)[C@@](C)(CO)C5[C@H](O)C[C@]43C)[C@H]12 (stereo partly drawn) | -87.6% (active) |
| C[C@]12CCC3c4ccc(O)cc4CCC3C1CC[C@@H]2OC(=O)CCC1CCCC1 (stereo partly drawn) | -65.2% (inactive) and 3.38% (inactive) |
| NC(=O)c1[nH]cnc1O | 5.36% (inactive) |
| O=C(Nc1ccccc1)C12CC1/C(=N\O)c1ccccc1O2 (stereo not drawn) | 7.7% (inactive) and 0.127% (inactive) |
| O=C(O)c1cc(-c2ccccc2)nc2ccccc12 | 42.2% (inactive) and 11.3% (inactive) |
| O=c1[nH]c(=O)n([C@H]2C[C@H](O)[C@@H](CO)O2)cc1Br | 12.7% (inactive) |
| CNC(=O)c1ccccc1Nc1nc(Nc2ccc(N3CCOCC3)cc2OC)ncc1Cl | -73.7% (active) and -87.3% (active) |
| CCC1(C)OC(=O)N(C)C1=O (stereo not drawn) | -5.39% (inactive) |
| CC(=O)c1ccc(N2CCOCC2)cc1O | 0.777% (inactive) |
| NS(=O)(=O)c1ccc(N=Cc2c(O)[nH]c3ccccc23)cc1 | 13.4% (inactive) |
| CN(CCOP(=O)(O)O)C(=N)N | 22.7% (inactive) and 1.51% (inactive) |
| CN(C)C/C=C/C(=O)Nc1cc2c(Nc3ccc(F)c(Cl)c3)ncnc2cc1O[C@H]1CCOC1 | -87.8% (active) |
| Cc1cc(=O)c(C(=O)N[C@@H](C(=O)N[C@@H]2C(=O)N3C(C(=O)O)=C(CSc4nnnn4C)CS[C@H]23)c2ccc(O)cc2)c[nH]1 | 9.23% (inactive) |
| C=CC(=O)N1CCCCC1 | 4.09% (inactive) |
| CCOc1cc2ncc(C#N)c(Nc3ccc(F)c(Cl)c3)c2cc1NC(=O)/C=C/CN(C)C | -84.3% (active) |
| CC1=C(C(=O)O)N2C(=O)[C@@H](NC(=O)C(N)c3ccc(O)cc3)[C@H]2SC1 (stereo partly drawn) | 4.06% (inactive) |
| CC(=O)O.CC(=O)O.[Cl][Pt+2][Cl].[NH-]C1CCCCC1.[NH2-] | 1.41% (inactive) |

Reference: PubChem BioAssay AID1259421 (Broad Institute, 2018)
